TTR transcr act = TTR transcription activation, primary screen; 1.3% of 92,000 active; activation, % at 16.7 µM; SH-SY5Y TTR promoter Gaussia luciferase, luminescence; 100% = recombinant luciferase protein wells;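 active = activation above the mean of all tested compounds plus 3 SD, cut at about 9.5% in these data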;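 also: cells exposed to compounds for one day before reading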
TTR inh HuH7 = decreases TTR transcription in HuH7 cells in activator counter-screen; 4% of 1,100 active; HuH7 TTR promoter-Gaussia luciferase reporter, luminescence; shares compounds with TTR transcr act; inhibition, % at 16.7 µM;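 active = average inhibition above the solvent-only control wells' mean plus 3 SD, cut at about 15% in these data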;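 also: inhibitors lower well luminescence so higher value means more inhibition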
TTR up confirm = human TTR transcription activation, confirmation | shares compounds with TTR transcr act | SHSY5Y TTR promoter Gaussia luciferase, luminescence; 100% = purified Lucia enzyme wells, no cells | activation, % at 16.7 µM | 1,100 tested, under 10 active | AID 1117280;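 active = mean activation above a set limit taken from the earlier primary screen, cut at about 11% in these data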
Hits are given with their value; n = inactive. Only a selection was taken, and hits are over-represented in it overall.

SMILES	TTR transcr act	others
Cc1cccnc1NC(=S)NC(=O)/C=C/c1ccco1	12	TTR inh HuH7=n;TTR up confirm=n
O=C1CCCc2c1nc(-c1ccc(F)cc1)n2O	n
Cc1cc2cc3c(cc2n2c(SCC(=O)Nc4nc(-c5ccccc5)cs4)nnc12)OCO3	n
CC(C)c1ccc(NC(=O)O[C@H]2CC[C@@]34CCCN3C(=O)CCC[C@H]4[C@H]2C)cc1	n
COc1ccccc1C(=O)NC(=O)COC(=O)C1CC1C (stereo not given)	n
Cc1ccnn1CC(=O)N/N=C/c1cccs1	n
Cc1ccc(-c2nc(N)sc2CC(=O)OCC(=O)NC2CCCC(C)C2C)cc1 (stereo not given)	14.9	TTR inh HuH7=n;TTR up confirm=n
CC(=O)c1cccc(Nc2nc(N3CCOCC3)nc(N3CCOCC3)n2)c1	n
CCCCN1C(=O)C(O)(CC(=O)c2ccccn2)c2ccccc21 (stereo not given)	n
COC(=O)[C@@]1(C)[C@H]2C(=O)N(Cc3ccccc3)C(=O)[C@H]2[C@H]2CN=C(SCc3ccccc3)N21	n
O=C(Cn1c(=O)c2cccn2c2cccnc21)NCCCN1CCN(c2ccc(Cl)cc2)CC1	n
COc1ccc(Cn2ccc3ccc(-c4ccc5ccn(C(=O)c6ccc(C)cc6)c5c4)cc32)cc1	n
O=C(Nc1ccc(F)cc1)OCc1cn(Cc2cc(F)ccc2F)nn1	n
CCC(=O)N(C)C[C@H]1Oc2cc(Br)ccc2S(=O)(=O)N([C@@H](C)CO)C[C@H]1C	15	TTR inh HuH7=n;TTR up confirm=n
COc1ccc(-c2noc3c2-c2nc(C(C)C)sc2CC3)cc1	n
COC(=O)c1ccc2cn[nH]c2c1	n
O=C(O)CCn1cc(-c2ccc(Cl)cc2)nc1-c1ccc(Cl)nc1	9.7	TTR inh HuH7=n;TTR up confirm=n
C[C@H]1[C@H](NCc2cccnc2)CC[C@@]23CCCN2C(=O)CCC[C@@H]13	n
Cc1ccc(N2CCN(C(=O)C(=O)c3ccc(F)c(F)c3)CC2)cc1	n
O=C(O)CCNS(=O)(=O)c1ccc2ccccc2c1	n
O=C(Nc1cccs1)OC1CC2CC1[C@H]1CCCCN1C2 (stereo not given in full)	n
CC(=O)C1=CCN(C)CC1	n
C[C@H]1[C@H](NC(=O)c2cccc(Cl)c2)CC[C@@]23CCCN2C(=O)CCC[C@@H]13	n
COC(=O)c1cccc(Cn2ccc3ccc(-c4ccc5ccn(C(=O)c6cccc(OC)c6)c5c4)cc32)c1	n
COc1cc(Cl)c(CN2CCC(CCC(=O)NC3CC3)CC2)cc1OC	n
SMILES	TTR transcr act	others
CC1(c2ccccc2)NC(=O)N(CC(=O)N(c2ccccc2)C2CCS(=O)(=O)C2)C1=O (stereo not given)	14	TTR inh HuH7=n;TTR up confirm=n
Cc1cccc(CN2C[C@]34C=C[C@@H](C[C@@H]3S2(=O)=O)O4)c1	n
COc1cccc(N(C)C(=O)[C@@H](C2CC2)[C@@H](O)c2ccc(C(C)=O)cc2)c1	n
CC[C@]12c3[nH]c4cc(-c5ccco5)ccc4c3CCN1C(=O)[C@@H](CC(=O)NCc1ccc(OC)c(OC)c1)C[C@@H]2C(=O)N1CCN(C(=O)C2CC2)CC1	10	TTR inh HuH7=n;TTR up confirm=n
CCN1C(=O)[C@H]2[C@@H](c3ccc(SC4CCCCC4)cc3)N3CCCC[C@@]3(C(=O)OC)[C@H]2C1=O	n
CCC[C@H]1[C@@H](N(C)Cc2ccccc2)CC[C@@]23CCCN2C(=O)CCC[C@@H]13	n
Cc1cc(NC(=O)C(C)SCC(=O)OC(C)C(=O)Nc2ccc(F)cc2Cl)no1 (stereo not given)	12	TTR inh HuH7=n;TTR up confirm=n
O=[N+]([O-])c1cccc(-c2noc3c2-c2nc(Cc4cccc5ccccc45)sc2CC3)c1	34	TTR inh HuH7=n;TTR up confirm=n
CC/C=C\[C@H](O)[C@H](O)C1=C(C)C(=O)[C@]2(O1)C(=O)N[C@@](OC)(C(=O)c1ccccc1)[C@@H]2O	n
Nc1nnnn1CC(=O)N/N=C/c1cccs1	36	TTR inh HuH7=n;TTR up confirm=n
COc1cc(-c2csc(N3CCC(C(N)=O)CC3)n2)cc(OC)c1OC	n
O=C(/C=C\c1ccco1)NC(=S)Nc1ccccc1O	n
NC(=O)c1ccccc1-c1noc(-c2ccccc2F)n1	n
CC(=O)c1ccc(CC2SC(N)=NC2=O)cc1 (stereo not given)	n
COC(=O)[C@]12C[C@H](CC(=O)N3CCN(C(=O)C4CC4)CC3)C(=O)N(Cc3cccc4ccccc34)C1=C[C@H](COCc1ccccc1)O[C@@H]2C	n
CCOP(=O)(OCC)c1ccc2c(c1)C(=O)c1ccccc1-2	n
Cc1ccc(CC(=O)NC(C)CCc2ccccc2)cc1 (stereo not given)	n
CCOC(=O)C1(C(=O)OCC)Cc2c([nH]c3ccccc23)[C@]2(N1)C(=O)N(C)c1ccc(Br)cc12	n
CCc1cc(=O)oc2cc(OCC(=O)NCCCn3ccnc3)c(Cl)cc12	n
COc1ccc(CC(=O)N2CCN(c3ccc(F)cc3)CC2)cc1	n
CC1(C)CC(=O)C=C(c2ccc(Oc3ccccc3)cc2)C1	n
COc1ccc(NC(=O)c2cc(-c3ccc(OC)c(OC)c3)on2)cc1OC	n
CN(C(=O)[C@@H]1CC=C[C@@H]2CCN(C3CCCCC3)C(=O)[C@@H]21)c1ccccc1	n
CCC[C@H]1[C@@H](OC(=O)N2CCOCC2)CC[C@@]23CCCN2C(=O)CCC[C@@H]13	n
CCOC(=O)c1ccc(NC(=O)CN2C(=O)NC3(CCCCCC3)C2=O)cc1	n
SMILES	TTR transcr act	others
C[C@H](NS(=O)(=O)c1ccc([N+](=O)[O-])cc1)C(=O)NCCNC(=O)[C@@H](C)NS(=O)(=O)c1ccc([N+](=O)[O-])cc1	n
O=C/C(=C\Nc1ccc(Br)cc1)c1nc2ccccc2o1	n
Cc1onc(-c2ccccc2)c1C(=O)Nc1cccc(S(=O)(=O)N2CCCCC2)c1	n
CCOC(=O)CC1(NC(=O)C2CCC(=O)N(CCc3ccccc3)C2)CCCCC1 (stereo not given)	14	TTR inh HuH7=n;TTR up confirm=n
Cc1cc(N2CCOCC2)nc2ccc(NC(=O)C3CCCCC3)cc12	n
CC(=O)OC(Cn1nc(C)cc1C)c1ccccc1 (stereo not given)	10	TTR inh HuH7=n;TTR up confirm=n
CN1C2=N[C@@H](c3ccc4c(c3)OCO4)CC(=O)N2/C(=C\c2ccccc2)[C@H]1c1ccccc1	n
O=C(Nc1nc2ncccn2c1-c1ccc(F)cc1)c1ccc(F)cc1	n
COC(=O)[C@]12C[C@H](CC(=O)NCc3cccs3)C(=O)N(Cc3ccc(Cl)cc3Cl)C1=C[C@H](C(C)C)O[C@@H]2C1CC1	n
COC(=O)C[C@@H]1CC[C@H]2[C@H](COc3ccc(NC(=O)c4cccc(C(F)(F)F)c4)cc3C(=O)N2C)O1	n
CCOC(=O)C1(Cc2ccccc2)CCN(Cc2cn[nH]c2-c2ccccc2)CC1	n
Cc1cccc(CSc2nc3c(cc2C#N)CCC3)c1	n
COC(=O)C[C@@H]1CC[C@H]2[C@H](COc3ccc(NC(=O)Nc4ccc(Cl)cc4)cc3C(=O)N2C)O1	n
Cc1ccccc1OCCn1c(C)nc2ccccc21	n
Cc1ccc(Nc2c3c(nc4ncnn24)CCC3)cc1	20	TTR inh HuH7=24;TTR up confirm=n
CCCC[C@H]1C2CC(OC(=O)Nc3ccc(C(F)(F)F)cc3)C(C2)[C@H]2CCCCN21 (stereo not given in full)	n
